Measured values published in PubChem BioAssay (NCATS).
Activity calls are given as the source filed them. Calls come from the whole dose curve.

How the values were obtained:
Test in all cases: Confirmatory Screen for Target Class Profiling of Small Molecule Inhibitors of Methyltransferases (AID 1745852); for activity change, negative = inhibition: % is set by controls: 0 for no effect and ±100 for the full control effect
[1] = biological target: Catechol O-methyltransferase (Homo sapiens) (UniProt P21964); conditions: MTase-Glo luminescence, SAH detection, recombinant enzyme; measured here: COMT max response; stronger effect = lower value
Sequence of Catechol O-methyltransferase (Homo sapiens) (P21964 whole entry, looked up): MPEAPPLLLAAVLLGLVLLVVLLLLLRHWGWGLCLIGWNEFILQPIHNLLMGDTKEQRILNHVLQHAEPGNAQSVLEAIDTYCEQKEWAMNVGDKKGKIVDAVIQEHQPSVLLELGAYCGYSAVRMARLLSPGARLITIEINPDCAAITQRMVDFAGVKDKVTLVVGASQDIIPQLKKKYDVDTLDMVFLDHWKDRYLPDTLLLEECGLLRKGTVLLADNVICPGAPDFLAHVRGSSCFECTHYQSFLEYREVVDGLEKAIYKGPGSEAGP

[2] = biological target: Guanidinoacetate N-methyltransferase (Homo sapiens) (UniProt Q14353); conditions: MTase-Glo luminescence, SAH detection, recombinant enzyme; activity change, negative = inhibition: at 57.3 µM (top of the series) unless noted; series mostly up to 57.3 µM
[3] = biological target: Nicotinamide N-methyltransferase (Homo sapiens) (UniProt P40261); conditions: MTase-Glo luminescence, SAH detection, recombinant enzyme; measured here: NNMT max response; stronger effect = lower value
Sequence of Nicotinamide N-methyltransferase (Homo sapiens) (P40261 whole entry, looked up): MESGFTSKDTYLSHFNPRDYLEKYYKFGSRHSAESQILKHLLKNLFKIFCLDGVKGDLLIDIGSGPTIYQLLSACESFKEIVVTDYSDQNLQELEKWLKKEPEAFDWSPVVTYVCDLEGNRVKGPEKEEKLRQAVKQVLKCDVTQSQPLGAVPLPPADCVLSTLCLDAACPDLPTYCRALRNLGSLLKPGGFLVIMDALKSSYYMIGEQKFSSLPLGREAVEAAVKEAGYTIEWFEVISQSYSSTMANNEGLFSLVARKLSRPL

[4] = biological target: Phenylethanolamine N-methyltransferase (Homo sapiens) (UniProt P11086); conditions: MTase-Glo luminescence, SAH detection, recombinant enzyme; measured here: PNMT max response; stronger effect = lower value
Sequence of Phenylethanolamine N-methyltransferase (Homo sapiens) (P11086 whole entry, looked up): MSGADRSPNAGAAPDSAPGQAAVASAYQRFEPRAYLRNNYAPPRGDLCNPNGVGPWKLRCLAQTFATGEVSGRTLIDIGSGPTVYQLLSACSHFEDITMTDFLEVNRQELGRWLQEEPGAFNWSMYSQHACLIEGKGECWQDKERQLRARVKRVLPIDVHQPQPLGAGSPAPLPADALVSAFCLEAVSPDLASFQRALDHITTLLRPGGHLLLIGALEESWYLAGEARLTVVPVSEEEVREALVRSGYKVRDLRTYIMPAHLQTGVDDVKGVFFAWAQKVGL
Potency is the fitted concentration of half-maximal effect.

Row | SMILES | activity [1] | activity change, negative = inhibition [2] | activity [3] | activity [4] | Potency [2]
1 | c1ccc(-c2cc3c(cn2)NCCN(CC2CC2)C3)cc1 | 8.66% | 7.08% [at 114 µM] | 4.63% | 6.73% | 
2 | COc1ccc(OC)c2c1cc1n2CC(C)(C(=O)NC2CCCCC2)N(Cc2ccccn2)C1=O (stereo not given) | -7.35% | -3.03% | -22.4% | -6.38% | 
3 | O=C1c2ccccc2C(=O)c2c1cccc2S(=O)(=O)Nc1ccc(Cl)cc1 | 0.0726% | -0.67% | -1.28% | -37% | 
4 | CCCNc1cc(N2CCC(CCC(=O)NCCN3CCCCCC3)CC2)ncn1 | 7.42% | 8.04% | -8.06% | 0.426% | 
5 | CC(CNC(=O)CCc1nnc2n(Cc3ccc(F)cc3)c(=O)c3ccccc3n12)c1ccccc1 (stereo not given) | -6.68% | -2.31% | -44.2% | -0.739% | 
6 | CCOC(=O)c1ccc(NC(=O)Cn2c(=O)oc3cc(S(=O)(=O)N4CCCC4)ccc32)cc1 | -7.51% | -4.51% | -9.52% | -37.8% | 
7 | CC1CC(C)CN(S(=O)(=O)c2ccc3c(c2)oc(=O)n3CC(=O)Nc2cccc(F)c2)C1 (stereo not given) | 1.38% | 0% | -0.567% | -52.9% | 
8 | Cc1ccc(C)c(N2CCN(C(=O)c3ccc4c(=O)[nH]c5c(C(=O)NC(C)C)sc(=S)n5c4c3)CC2)c1 | -41.7% | -2.19% | -76.8% | -17.9% | 
9 | Cn1cc(CN2CCCC(COc3ccccc3C(=O)N3CCCCC3)C2)c2ccccc21 (stereo not given) | 6.44% | 7.22% | 4.53% | 3.6% | 
10 | CCN(CC)CCCNC(=O)CCc1nnc2n(Cc3ccc(F)cc3)c(=O)c3ccccc3n12 | 2.05% | 0% | -4.75% | 1.85% | 
11 | CCN(CC)CCNC(=O)CCc1nnc2n(Cc3ccccc3Cl)c(=O)c3ccccc3n12 | -5.86% | -1.02% | -14.7% | 2.62% | 
12 | O=C(CCc1nnc2n(CCc3ccccc3)c(=O)c3ccccc3n12)N1CCC(N2CCCCC2)CC1 | 4.18% | 0.438% | -3.96% | 0% | 
13 | O=C(Cc1ccsc1)Nc1ccc2c(N3CCCC3)ncnc2c1 | 0.696% | 4.54% | 3.05% | -6.83% | 
14 | COc1ncccc1-c1nccn2c(C3CN(Cc4ccccc4O)C3)ncc12 | 2.23% | 2.06% [at 85.7 µM] | 7.78% | 3.8% | 
15 | COCc1nc2nc(-c3ccccc3)c(-c3ccc(O)c(F)c3)cc2n1C | -38% |  | -53% | -59.9% | 39.3 µM (active)
16 | CCCN1CCn2c3c(c4cc(OC)ccc42)CCN=C31 | -5.03% | -1.32% | -6.4% | -5.52% | 
17 | Cc1cnc(C2CC2)n1C1CCCN(Cc2ccccc2)C1 (stereo not given) | 3.04% | 5.24% | -1.39% | 0.832% | 
18 | COC(=O)[C@@H]1Cc2ncn(Cc3ccc(Cl)cc3)c2CN1CCCc1ccccc1 | 0.13% | 2.15% [at 85.7 µM] | -17% | -1.27% | 
19 | CC1CCN(CCCNC(=O)CCc2nnc3n(Cc4ccc(F)cc4)c(=O)c4ccccc4n23)CC1 | -10.3% | -2.12% | -14.9% | -5.49% | 
20 | CCN(CC)CCCNC(=O)CCc1nnc2n(Cc3ccc(Cl)cc3)c(=O)c3ccccc3n12 | 4.07% | 0% | -5.57% | 0% | 

Row | SMILES | activity [1] | activity change, negative = inhibition [2] | activity [3] | activity [4] | Potency [2]
21 | COc1ccc(CN2CCCC(COc3ccccc3C(=O)NC3CC3)C2)c(OC)c1 (stereo not given) | 4.91% | 4.18% | 1.02% | 1.19% | 
22 | CCCC1c2cccn2CCN1C(=O)Nc1ccc(F)cc1F (stereo not given) | -4.42% | 1.31% | -4.75% | -3.85% | 
23 | O=C(Cn1ccc2cc(S(=O)(=O)N3CCCCC3)ccc21)NCCCN1CCCCC1 | -5.54% | -0.43% | -8.24% | -7.19% | 
24 | CC(C)c1nccn1CCCNC(=O)c1ccc(-c2cccc(F)c2)nc1 | 4.81% | 3.97% | 9.65% | -0.0651% | 
25 | O=C(NCCc1ccccc1)N1CCn2cccc2C1Cc1ccccc1 (stereo not given) | 0.987% |  | -8.34% | -0.866% | inactive
26 | CCn1cc(CN2CCN(C(=O)c3cccs3)CC2)ccc1=O | 0.352% | -2.5% | -1.21% | -6.54% | 
27 | O=C(CC1CCCC1)N1CCC(Nc2cccnc2)C1 (stereo not given) | -11% | -10.5% | -14.6% | -7.86% | 
28 | O=C(c1ccc2c(=O)nc3c(-c4ccc(Cl)cc4)n[nH]n3c2c1)N1CCN(Cc2ccccc2)CC1 | -8.28% | 1.01% | -22.4% | -11.1% | 
29 | O=C(CCc1nnc2n(CCc3ccccc3)c(=O)c3ccccc3n12)NCCCN1CCCCC1 | -0.192% | 0% | 0.418% | 0.873% | 
30 | COc1cccc2c1OCCCN(c1cc(C3CC(O)C3)nc(N)n1)C2 (stereo not given) | 5.04% | 6.51% | 3.54% | 4.23% | 
31 | N#Cc1cc(CN2CCCC(C(=O)Nc3cccc(-c4ccc(F)cc4)c3)C2)c[nH]1 (stereo not given) | -4.34% | -9.38% | -14.2% | -5.67% | 
32 | CC(=O)Nc1cccc(-c2cc3c(cn2)CN(Cc2ccccc2)CCN3)c1 | -2.16% | 0.249% [at 85.7 µM] | -13% | -14.8% | 
33 | COc1ccc(CCN2C(=O)c3cc4oc(C)cc4n3CC2(C)C(=O)NC2CCCCC2)cc1OC (stereo not given) | -7.54% | -4.8% | -78.3% | -5.67% | 
34 | c1ccc(-c2cc3c(cn2)NCCN(Cc2ccccn2)C3)cc1 | 1.39% | 3.72% [at 85.7 µM] | -8.79% | -1.82% | 
35 | COC(=O)c1cc2n(n1)CC(C)(C(=O)NC1CCC(C)CC1)N(Cc1ccc(OC)cc1OC)C2=O (stereo not given) | -11.6% | -7.55% | -66.9% | -13.3% | 
36 | O=C(N[C@H](C1CCNCC1)C1CC(O)C1)c1ccc2nccnc2c1 (stereo not given in full) | -0.82% | 1.16% | 10.8% | 3.61% | 
37 | O=C(CCCc1nnc2n3nc(-c4ccccc4)nc3c3ccccc3n12)NCCCN1CCCCC1 | -1.71% | 0% | 2.5% | 0.451% | 
38 | CCCCCNC(=O)c1sc(=S)n2c1[nH]c(=O)c1ccc(C(=O)OC)cc12 | -39.2% |  | -59.4% | -27% | 30.4 µM (active)
39 | COc1cccc([C@H]2Nc3ccc(S(=O)(=O)Nc4ccc(C)cc4C)cc3[C@H]3C=CC[C@H]32)c1 | -17.4% |  | -21.2% | -27.1% | 27.1 µM (active)
40 | COc1ccccc1CC(=O)N1CCCc2ncc(C(=O)Nc3cccc(Cl)c3)cc21 | 2.46% | 2.54% [at 85.7 µM] | 9.05% | 3.39% | 

Row | SMILES | activity [1] | activity change, negative = inhibition [2] | activity [3] | activity [4] | Potency [2]
41 | Cc1ccc(Cn2c(=O)c3ccccc3n3c(-c4cccc(C)c4)nnc23)cc1 | -4.65% | 2.78% | -4.69% | -4.19% | 
42 | NC(=O)C1(N2CCCCC2)CCN(c2nc3c(S(=O)(=O)c4ccccc4)nnn3c3ccccc23)CC1 | -1.9% | 0% | -8.86% | -8.88% | 
43 | COc1cccc(NC(=O)Cn2c(=O)oc3cc(S(=O)(=O)N4CCCCC4C)ccc32)c1 (stereo not given) | 0.845% | -1.86% | -2.27% | -70.8% | 
44 | Cc1ccc(CNC(=O)c2ccc3c(=O)[nH]c4c(C(=O)NC(C)C)sc(=S)n4c3c2)cc1 | -30.2% | -7.1% | -65.3% | -17.2% | 
45 | Cc1cccc(N2CCN(C(=O)CCc3nnc4n(CC(C)C)c(=O)c5ccccc5n34)CC2)c1C | 4.82% | 2.51% | -69.8% | 4.08% | 
46 | O=C(Cn1c(=O)oc2cc(S(=O)(=O)N3CCCC3)ccc21)Nc1cccc(Cl)c1 | -1.16% | 0% | 4.81% | -49.8% | 
47 | Cc1cnc(CCNC(=O)c2n[nH]c(=O)c3ccccc23)n1C1CCCCC1 | -2.57% | 5.31% | -0.405% | -2.34% | 
48 | COc1ccc(CN2C(=O)c3cc4sccc4n3CC2(C)C(=O)NC2CCC(C)CC2)cc1OC (stereo not given) | -5.8% | 0.162% | -79.1% | -7.08% | 
49 | COc1ccc(CCNc2nc3c(-c4cccc(F)c4)nnn3c3ccccc23)cc1OC | -7.47% | -8.63% | -5.65% | -3.23% | 
50 | COCCNc1cc(-c2noc([C@@H]3CCCN3CC(C)C)n2)ccn1 | 3.05% | 1.02% [at 85.7 µM] | -4.35% | 2.32% | 
51 | CCN(CC)c1cc(CCC(=O)N2CCN(c3cccc(OC)c3)CC2)ccn1 | -2.67% | 5.52% | 1.73% | -3.99% | 
52 | Cn1c(=O)n(C)c2cc(S(=O)(=O)Nc3cc4c(cc3NCc3ccccc3)n(C)c(=O)n4C)ccc21 | -26% |  | -35.1% | -25.2% | 21.5 µM (active)
53 | CCCc1sc(NC(=O)C[C@H]2NC(=O)c3ccccc3NC2=O)nc1C(=O)OC | 4.16% | 2.83% | -4.71% | 3.73% | 
54 | O=C(c1ccc(Cl)cc1)N1CC2(CCN(CC3CC3)CC2)Cc2ccccc21 | -9.09% | -2.34% | -9.37% | -4.04% | 
55 | CCCC1c2cccn2CCN1C(=O)Nc1ccc(OC)cc1 (stereo not given) | -6.82% | -3.73% | -13.3% | -7.43% | 
56 | Cc1c(OCc2ccc(C(=O)O)o2)ccc2c(-c3ccccc3)cc(=O)oc12 | -33.2% |  | -34.7% | -33.9% | 24.1 µM (active)
57 | Cc1cc(-c2nc3ccncc3[nH]2)c(C)[nH]1 | -4.56% | 3.2% [at 114 µM] | -25.8% | -11.2% | 
58 | CC1(C(=O)NC2CCCCCC2)Cn2c(cc3occc32)C(=O)N1Cc1ccc2c(c1)OCO2 (stereo not given) | -5.04% |  | -18% | -10.8% | inactive
59 | CCN(CC)CCCNC(=O)CCCc1nnc2n3nc(-c4ccccc4)nc3c3ccccc3n12 | -3.39% | 0% | -0.543% | -1.05% | 
60 | CCOC(=O)C1CCCN(S(=O)(=O)c2ccc3[nH]c(=O)[nH]c3c2)C1 (stereo not given) | 2.57% | 0% | -6.43% | -50.4% | 
